LDHA inh: qHTS assay for inhibitors of human lactate dehydrogenase; actives 0.15% (n = 480,000); activity change, % (values are at about 110 or 230 µM); purified LDHA, NADH/diaphorase-resazurin fluorescence; stronger effect = lower value; L-lactate dehydrogenase A chain (Homo sapiens), P00338; in the data active means activity change below about -30%; inconclusive means mostly about -25% to -30%;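 further: plate controls were DMSO wells for no effect and wells without enzyme for full effect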
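Resorufin fluorescence (ex540/em590), read at 0 and 20 min after diaphorase/resazurin addition, reports the NADH left after a 5 min room-temperature reaction of 2 nM human LDH5 with 0.06 mM NADH and 0.2 mM pyruvate.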
Gal4-VP16 FLuc: VP16 counterscreen qHTS for inhibitors of ROR gamma transcriptional activity | Drosophila S2 Gal4-VP16 UAS-luciferase, luminescence, 20 h | Potency, µM (doses to about 53.6 µM), for the others: at the top dose activity, negative = inhibition, hits mostly inhibitors | actives 3.5% (n = 310,000) | AID 2546, 2010;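 further: Gal4-VP16 expression switched on by copper sulfate through the metallothionein promoter; potency means the concentration at half of the fitted maximal effect; nearly all actives have a fitted effect of over 50% in size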
DT40 TDP1 no CPT: qHTS for Inhibitors of human tyrosyl-DNA phosphodiesterase 1 (TDP1): qHTS in cells in absence of CPT | DT40 Tdp1-/- hTDP1 cells, no CPT, ATP luminescence, 48 h | Potency, µM (series often up to 46.2 µM), for the others: at the top dose activity change, negative = growth inhibition, most hits filed as inhibitors | actives 15% (n = 420,000) | AID 686978, 2013; further: potency means the concentration at half of the fitted maximal effect; nearly all actives have a fitted effect of over 55% in size
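Seeded 400 DT40-hTDP1 cells/well (vehicle DMSO, no 20 nM CPT); pinned compounds; ≥48 hr at 37 °C; CellTiter-Glo luminescence as viability measure.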
IL1B secr inh: qHTS for Inhibitors of Inflammasome Signaling: IL-1-beta AlphaLISA Primary Screen; THP-1 LPS/ATP IL-1B secretion, AlphaLISA, 16 h; stronger effect = lower value; activity change, % at 57.5 µM; actives 4.7% (n = 360,000); in the data active means activity change below about -50%; inconclusive means mostly about -30% to -49%
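Secreted IL-1B measured by AlphaLISA bead assay after 16 h compound exposure of THP-1 cells; compounds (final up to 57.5 uM) added 1 h before LPS (250 ng/mL) and ATP (1.25 mM) stimulation; lower signal means less secretion.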
RORgamma inh: qHTS for inhibitors of ROR gamma transcriptional activity; Drosophila S2 Gal4-RORgamma UAS-luciferase reporter, 20 h; actives 5.4% (n = 310,000); Nuclear receptor ROR-gamma (Mus musculus), P51450; Potency, µM (titrated, usually from 53.6 µM), without a hit: at the top dose activity change, negative = inhibition, most hits filed as inhibitors; further: potency means the concentration at half of the fitted maximal effect; nearly all actives have a fitted effect of over 60% in size
Target sequence (P51450 whole entry, looked up, the tested form may be a part): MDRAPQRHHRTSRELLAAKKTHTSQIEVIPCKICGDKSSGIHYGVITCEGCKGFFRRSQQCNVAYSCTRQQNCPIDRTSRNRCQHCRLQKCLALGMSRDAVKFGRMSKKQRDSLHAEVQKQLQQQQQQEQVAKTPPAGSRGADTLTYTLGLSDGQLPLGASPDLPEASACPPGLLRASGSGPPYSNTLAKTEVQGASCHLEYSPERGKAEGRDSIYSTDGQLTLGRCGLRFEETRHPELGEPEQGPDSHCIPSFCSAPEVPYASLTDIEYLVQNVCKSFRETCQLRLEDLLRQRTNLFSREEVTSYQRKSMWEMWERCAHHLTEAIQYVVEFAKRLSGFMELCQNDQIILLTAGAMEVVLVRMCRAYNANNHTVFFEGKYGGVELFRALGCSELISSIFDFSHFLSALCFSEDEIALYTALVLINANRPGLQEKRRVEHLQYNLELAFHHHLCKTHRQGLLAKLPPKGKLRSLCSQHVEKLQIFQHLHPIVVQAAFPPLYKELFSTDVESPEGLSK
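In this cell-based reporter format, copper sulfate (700 uM final) drives Gal4–ROR gamma fusion expression from a metallothionein promoter in Drosophila Schneider cells; compounds preincubated 1 hr, reporter read after 20 hr at ambient temperature.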
DT40 TDP1 CPT: qHTS for Inhibitors of human tyrosyl-DNA phosphodiesterase 1 (TDP1): qHTS in cells in presence of CPT; chicken DT40 Tdp1-/-;hTDP1 cells + 20 nM CPT, ATP luminescence, 48 h; Potency, µM (highest dose often 46.2 µM), for the others: at the highest dose activity change, negative = growth inhibition, actives largely listed as inhibitors; actives 12% (n = 420,000); AID 686979, 2013; further: potency means the concentration at half of the fitted maximal effect; nearly all actives have a fitted effect of over 55% in size
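Cell growth measured by CellTiter-Glo luminescence after a minimum 48 h, 37 C compound exposure with 20 nM CPT in Tdp1-knockout DT40 cells stably expressing hTDP1, seeded 400/well; qHTS titration format.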
* marks the source's active call; other numbers are inactive results; [ ] = dose if it differs, or a comment. In the library only some 18% were active in any assay of this set; here they are far more common. Unless noted, the call rests on the fitted dose curve; in most records, active means well fitted curve in the direction sought with a large enough effect; inconclusive means small, poorly fitted or top-dose-only effect, or another doubt; inactive means no such curve, though single readings can be large; an effect the other way counts as inactive or inconclusive. Unless noted, on the % scale 0 is the no-effect control and ±100 the full control effect.

How did Cc1c(F)cc(C(N)=O)cc1NS(=O)(=O)c1ccc(C(F)(F)F)cc1 do in these assays?
LDHA inh: -1

Results for CCOC(=O)C(NC=C(C#N)C#N)C(=O)OCC ?
LDHA inh: -7

How did N#CCCN(Cc1ccccc1)C(=S)Nc1ccccc1 do in these assays?
LDHA inh: -11; Gal4-VP16 FLuc: 4%; DT40 TDP1 no CPT: -20%; IL1B secr inh: 12; RORgamma inh: -41%; DT40 TDP1 CPT: -15%

What do the screens show for `COc1cc(CN(CCN(C)C)Cc2ccccc2)cc(OC)c1OC`?
LDHA inh: 5

How did Cc1cc(C)c(NC(=O)CSc2nncn2C)c(Cl)c1 do in these assays?
LDHA inh: 0

What do the screens show for `O=C1CSc2ccc(S(=O)(=O)Nc3ccccc3Cl)cc2N1`?
LDHA inh: 1

What do the screens show for `O=c1c2ccccc2nc(/C=C/c2ccc(Br)cc2)n1CCCO`?
LDHA inh: -3; Gal4-VP16 FLuc: 12%; DT40 TDP1 no CPT: 21µM*; IL1B secr inh: inconclusive; RORgamma inh: 43%; DT40 TDP1 CPT: 23µM*

Results for CCN(CC)C(=O)c1sc(NC(=O)C2c3ccccc3Oc3ccccc32)c(C(=O)OC(C)C)c1C ?
LDHA inh: 0; DT40 TDP1 no CPT: 0.12µM*; DT40 TDP1 CPT: inconclusive

How did COc1cc(C(c2c(C)[nH][nH]c2=O)c2c(C)[nH][nH]c2=O)ccc1OC(C)C do in these assays?
LDHA inh: 12; Gal4-VP16 FLuc: -7%; DT40 TDP1 no CPT: -23%; IL1B secr inh: -70*; RORgamma inh: -11%; DT40 TDP1 CPT: 12%

Results for N#Cc1cc2c(nc1SCc1ccncc1)CCC2 ?
LDHA inh: -5; Gal4-VP16 FLuc: inconclusive; DT40 TDP1 no CPT: inconclusive; IL1B secr inh: inconclusive; RORgamma inh: inconclusive; DT40 TDP1 CPT: 18µM*

How did C=CCn1c(=O)c(C(=O)Nc2ccc(C)cn2)c(O)c2ccccc21 do in these assays?
LDHA inh: -7; Gal4-VP16 FLuc: 4%; DT40 TDP1 no CPT: 18µM*; IL1B secr inh: 43; RORgamma inh: 3%; DT40 TDP1 CPT: inconclusive

What do the screens show for `Cc1ccc(S(=O)(=O)N(C)C[C@H]2Oc3ncc(-c4ccccc4)cc3C(=O)N([C@@H](C)CO)C[C@@H]2C)cc1`?
LDHA inh: -1; DT40 TDP1 no CPT: 13µM*; IL1B secr inh: -28; DT40 TDP1 CPT: inconclusive

Results for Cc1cc(C)c(S(=O)(=O)NCC23C=CC(O2)C2C(=O)N(c4ccccc4)C(=O)C23)c(C)c1 (stereo not given) ?
LDHA inh: 3; Gal4-VP16 FLuc: inconclusive; DT40 TDP1 no CPT: inconclusive; IL1B secr inh: -4; RORgamma inh: 16µM*; DT40 TDP1 CPT: inconclusive

What do the screens show for `Cc1ccc(Cl)cc1NC(=O)COC(=O)CC(C)(C)CC1=NS(=O)(=O)c2ccccc2N1`?
LDHA inh: 1; DT40 TDP1 no CPT: 26µM*; DT40 TDP1 CPT: 18µM*

How did CCc1ccc(/C=C/c2c([N+](=O)[O-])c(=O)n(C)c(=O)n2C)cc1 do in these assays?
LDHA inh: -4; Gal4-VP16 FLuc: 0%; DT40 TDP1 no CPT: inconclusive; IL1B secr inh: -98*; RORgamma inh: inconclusive; DT40 TDP1 CPT: inconclusive

What do the screens show for `CC(=O)Oc1ccc2c(C)cc(=O)oc2c1C(=O)c1ccccc1`?
LDHA inh: -35*; Gal4-VP16 FLuc: -18%; DT40 TDP1 no CPT: -12%; IL1B secr inh: -9; RORgamma inh: 19%; DT40 TDP1 CPT: 7%

What do the screens show for `CC12CN3CC(C)(CN(C1)C31C3CC4CC(C3)CC1C4)C2=O` (stereo not given)?
LDHA inh: -2

Screening results from PubChem BioAssay.
